Measured values as given in PubChem BioAssay (Tox21).
Records with an inconclusive call do not appear. Entries that show only a call come without a potency. The source made the active and inactive calls. Calls follow the shape of the dose curve; as a rule, active = well fitted cell-killing curve with a large enough effect in the repeat runs; inconclusive = weak or mixed curves, or effect the other way; inactive = flat fitted curve, though single readings scatter.

Columns and labels:
[1] = cAMP Responsive Elements (CRE) small molecule antagonists, cell-based qHTS assay: qHTS cell viability counter screen (AID 2060913); settings: CRE-bla HEK293T viability, CellTiter-Glo luminescence, 5 h; series mostly up to 92.4 µM; also: nearly all actives have a fitted effect of over 40% in size
Outline: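 CRE-bla HEK293T cells (2,000/well, 18 h) given compound plus NKH477 0.25 uM final for 3 h at 37C; viability counter-screen by CellTiter-Glo luminescence in same wells after 30 min.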

[2] = cAMP Responsive Elements (CRE) small molecule agonists, cell-based qHTS assay: qHTS cell viability counter screen (AID 2060914); settings: CRE-bla HEK293T viability, CellTiter-Glo luminescence, 5 h; series mostly up to 92.4 µM;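 also: viability read after 3 h of compound exposure; nearly all actives have a fitted effect of over 50% in size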
Outline: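 HEK 293T CRE-bla; DMEM + 10% dialyzed FBS, 25 mM HEPES; 18 h pre-incubation; compound 3 h, 37 °C/5% CO2; CellTiter-Glo added after reporter read; luminescence after 30 min RT.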

Row | Structure (SMILES) | Potency [1] | Potency [2]
1 | CC1(C)[C@H](/C=C2\CCSC2=O)[C@@H]1C(=O)OCc1coc(Cc2ccccc2)c1 | inactive | inactive
2 | CC(C)O.CC(C)O.OCCN(CCO)CCO.OCCN(CCO)CCO.[Ti] | inactive | inactive
3 | CC(C)[C@]12CC(=O)[C@H](C)[C@H]1C2 | inactive | inactive
4 | C#CCC1=C(C)C(OC(=O)C2C(C=C(C)C)C2(C)C)CC1=O (stereo not given) | inactive | inactive
5 | O=C(O)C1(c2ccc3c(c2)OC[C@H](Cc2ccc(-c4ccccc4)cc2)[C@H]3O)CCCC1 | inactive | inactive
6 | ClC1=C(Cl)C2(Cl)C(CBr)CC1(Cl)C2(Cl)Cl (stereo not given) | inactive | inactive
7 | O=[N+]([O-])c1ccc(Oc2ccc(Cl)cc2Cl)cc1 | inactive | inactive
8 | CC[N+](=O)[O-] | inactive | inactive
9 | COC(C)(C)CCCC(C)C/C=C/C(C)=C/C(=O)OC(C)C (stereo not given) | inactive | inactive
10 | ClCC(Cl)Cl | inactive | inactive
11 | O=C(NC(=O)c1cc(F)c(F)cc1Cl)Nc1cc(F)ccc1N1CCC(C(=O)O)CC1 | inactive | inactive
12 | CCC(Br)(CC)C(=O)NC(N)=O | inactive | inactive
13 | Cc1ccccc1C(=O)Nc1cccc(OC(C)C)c1 | inactive | inactive
14 | CCCCCCCCCCCCN(C)C | inactive | inactive
15 | O=C(O)C(Cl)(Cl)Cl | inactive | inactive
16 | CC(C)(OO)c1ccccc1 | inactive | inactive
17 | CC(=O)NNc1ccccc1 | inactive | inactive
18 | c1ccc(N=Nc2ccccc2)cc1 | inactive | inactive
19 | C[C@@H]1CC[C@H]2[C@@H](C)C(=O)O[C@@H]3O[C@@]4(C)CC[C@@H]1[C@]32OO4 | inactive | inactive
20 | C=CC#N | inactive | inactive
21 | CCc1cccc(C)c1N(C(=O)CCl)[C@@H](C)COC | inactive | inactive
22 | COP(N)(=O)SC (stereo not given) | inactive | inactive
23 | O=P(O)(O)CN(CP(=O)(O)O)CP(=O)(O)O | inactive | inactive
24 | CC[C@H](O)C(C[C@H](C)N(C)C)(c1ccccc1)c1ccccc1 | inactive | inactive
25 | O=C/C=C/c1ccco1 | inactive | inactive
26 | CN(C)CCc1c[nH]c2cccc(O)c12 | inactive | inactive
27 | CCS(=O)(=O)c1cccnc1S(=O)(=O)NC(=O)Nc1nc(OC)cc(OC)n1 | inactive | inactive
28 | C[C@H]1C(=O)O[C@@H]2CCN3CC=C(COC(=O)[C@](C)(O)[C@]1(C)O)[C@H]23 | inactive | inactive

Row | Structure (SMILES) | Potency [1] | Potency [2]
29 | CNC(C)(C)Cc1ccccc1 | inactive | inactive
30 | ClCC1CO1 (stereo not given) | inactive | inactive
31 | Cc1cc(C)cc(C)c1 | inactive | inactive
32 | CCCCOCCOP(=O)(OCCOCCCC)OCCOCCCC | inactive | inactive
33 | O=S(=O)(c1ccc(O)cc1)c1ccc(O)cc1 | inactive | inactive
34 | CCC1COC(Cn2cncn2)(c2ccc(Cl)cc2Cl)O1 (stereo not given) | inactive | inactive
35 | Oc1ccc2[nH]cc(CCCCN3CC=C(c4ccccc4)CC3)c2c1 | inactive | inactive
36 | CCCCC(CC)COP(=O)(Oc1ccccc1)Oc1ccccc1 (stereo not given) | inactive | inactive
37 | CCCCCCCCP(=O)(O)O | inactive | inactive
38 | CC1(C)C(=O)NC(=O)NC1=O | inactive | inactive
39 | CC(C)CC(N(C)C)C1(c2ccc(Cl)cc2)CCC1 (stereo not given) | inactive | inactive
40 | CC(C)(C)c1ccc(CCOc2ncnc3ccccc23)cc1 | inactive | inactive
41 | Cn1c(CCCC(=O)O)nc2cc(N(CCCl)CCCl)ccc21 | inactive | inactive
42 | COP(=S)(OC)Oc1ccc(SC)c(C)c1 | inactive | inactive
43 | COC(=O)c1sccc1S(=O)(=O)NC(=O)Nc1nc(C)nc(OC)n1 | inactive | inactive
44 | CC(C)(Cl)[N+](=O)[O-] | inactive | inactive
45 | O=C1C(Cl)=C(Cl)C(=O)C(Cl)=C1Cl | inactive | inactive
46 | O=C1CCCCC1Cl (stereo not given) | inactive | inactive
47 | O=[N+]([O-])c1ccccc1-c1ccccc1 | inactive | inactive
48 | FC(F)(F)c1ccc(Cl)cc1 | inactive | inactive
49 | CCOP(=O)(N=C1SCCS1)OCC | inactive | inactive
50 | CCN(CC)C(=S)S | inactive | inactive
51 | Oc1cccc2cccnc12 | inactive | inactive
52 | O=S1(=O)OCCO1 | inactive | inactive
53 | O=C(NCc1cccnc1)Nc1ccc([N+](=O)[O-])cc1 | inactive | inactive
54 | Cc1cc2c3c(c1)C(c1ccccc1)=N[C@@H](NC(=O)c1ccncc1)C(=O)N3CC2 | inactive | inactive
55 | CCN[C@@H](C)Cc1cccc(C(F)(F)F)c1 | inactive | inactive
